SMN2 splice up: SMN2 splice variant enhancement; HEK293 SMN2-luciferase splicing reporter, luminescence, 30-36 h; Potency, µM (series often up to 46.1 µM), for the others: top-dose activity change, positive = activation, actives largely listed as activators; 2.8% of 210,000 active; AID 1458; also: % of control where 0% means no effect; nearly all actives have a fitted effect of over 55% in size
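HEK293 cells carry an SMN2 […]–luciferase reporter in which exon 7 inclusion puts luciferase in frame. Cells were plated 10-12 h before compound addition, then incubated 30-36 h at 37C. ONE-Glo luminescence was read; sodium butyrate at 4.5 mM final served as control.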
FLuc modulator: counter-screen for miR-21 project: firefly luciferase inhibitors or activators; P08659; purified FLuc, Km substrates, luminescence inhibition; Potency, µM (top dose mostly 57.5 µM), for inactives: top-dose activity change, negative = inhibition, actives largely listed as inhibitors; 6.9% of 360,000 active; AID 588342;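 also: plate controls were vehicle for no effect and reference inhibitor for full effect; nearly all actives have a fitted effect of over 55% in size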
Target sequence (P08659 whole entry, looked up): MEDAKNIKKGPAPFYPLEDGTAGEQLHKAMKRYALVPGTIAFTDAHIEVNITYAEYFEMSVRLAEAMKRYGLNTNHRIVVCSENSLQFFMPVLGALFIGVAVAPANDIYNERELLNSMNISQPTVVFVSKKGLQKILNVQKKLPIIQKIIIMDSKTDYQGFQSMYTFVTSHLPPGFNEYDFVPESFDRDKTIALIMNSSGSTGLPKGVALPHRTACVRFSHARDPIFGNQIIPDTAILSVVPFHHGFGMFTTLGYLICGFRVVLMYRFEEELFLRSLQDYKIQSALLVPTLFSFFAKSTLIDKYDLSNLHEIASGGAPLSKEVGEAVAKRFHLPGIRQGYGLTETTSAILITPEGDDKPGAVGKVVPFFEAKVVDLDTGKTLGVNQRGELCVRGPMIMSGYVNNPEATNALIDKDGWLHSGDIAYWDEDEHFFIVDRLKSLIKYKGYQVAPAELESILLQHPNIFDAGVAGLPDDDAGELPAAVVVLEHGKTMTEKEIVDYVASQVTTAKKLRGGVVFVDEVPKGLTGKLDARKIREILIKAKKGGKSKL
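Biochemical qHTS of compounds, final roughly 60 µM downward over six points, against 10 nM purified firefly luciferase using Km concentrations of substrates (10 uM D-luciferin, 10 uM ATP) in Tris acetate pH 7.5 buffer; luminescence output.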
ELG1 DNA repair: inhibitors of ELG1-dependent DNA repair in HEK293T cells. HEK293T ELG1-luciferase reporter, luminescence, 16 h; DNA damage induced by 5-fluorouridine. Potency, µM (doses to about 46.1 µM), for the others: at the highest dose activity change, negative = inhibition, usual class: inhibitors. 2.3% of 330,000 active; also: % is scaled to controls: 0 for no effect and ±100 for the full control effect; nearly all actives have a fitted effect of over 55% in size
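Step one: seed 2,000 cells per well. Step two: pin-transfer compound or DMSO alongside 5-fluorouridine. Step three: incubate 16 hr, 37 °C, 5% CO2. Step four: add ONE-Glo, wait 30 min, read luminescence.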
NPC1 promoter act: activators of NPC1 promoter. Huh7 NPC1 promoter luciferase reporter, 24 h. Potency, µM (highest dose often 9.22 µM), for inactives: at the highest dose activation, most hits filed as activators. 2.4% of 320,000 active; also: % of control where 0% means no effect; nearly all actives have a fitted effect of over 60% in size
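Luciferase expression driven by the NPC1 promoter was measured in stably transfected Huh7 cells after a 24 h compound incubation, using a luciferase reagent and a luminescence read.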
Rab9 promoter act: activates the Rab9 promoter. Huh7 Rab9 promoter-luciferase reporter, luminescence, 24 h. 2.8% of 320,000 active. AID 485297. Potency, µM (doses to about 9.22 µM), for inactives: top-dose activation, negative = inhibition, hits mostly activators; also: % of control where 0% means no effect; nearly all actives have a fitted effect of over 60% in size
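Huh7 reporter line, Rab9 promoter upstream of luciferase. Compound exposure 24 h at 37 °C in reduced-serum medium with 10% FBS. Read-out: luminescence.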
ELG1 genotoxic: induces genotoxicity in HEK293T cells with luciferase-tagged ELG1. 1.3% of 330,000 active. HEK293T ELG1-luciferase reporter, luminescence, 16 h. Potency, µM (top dose mostly 46 µM), without a hit: at the top dose activity change, positive = activation, most hits filed as activators; also: % of control where 0% means no effect; nearly all actives have a fitted effect of over 60% in size
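Quantitative HTS format in 1536-well plates. HEK293T ELG1-luciferase reporter cells receive test compound and are incubated 16 hr at 37 °C, 5% CO2; ONE-Glo added, 30 min room temperature, then luminescence read.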
Starred values were filed as active, the others as inactive; u = inconclusive; x = no result given; ! = not confirmed by another sample; [ ] = remark or other dose. Rows were chosen to be rich in hits. Some 9.2% of all compounds tested hit in one or more screens of this group. Calls follow the shape of the dose curve; as a rule, active = well fitted curve in the direction sought with a large enough effect; inconclusive = small, poorly fitted or top-dose-only effect, or another doubt; inactive = no such curve, though single readings can be large; an effect the other way counts as inactive or inconclusive. Potency is read from the fitted curve at half-maximal effect.

SMILES	SMN2 splice up	FLuc modulator	ELG1 DNA repair	NPC1 promoter act	Rab9 promoter act	ELG1 genotoxic
O=C(c1ccc([N+](=O)[O-])o1)N1CCOCC1	-7.0%	3.6%	-13.5%	-2.5%	-0.3%	2.0%
Cn1nc(C(F)(F)F)c(C#N)c1N1CCN(c2ccccc2)CC1	-2.4%	3.8%	9.2µM*	-1.0%	-4.6%	-17.7%
COc1cccc(CN(C)C(=O)CN2C(=O)NC(c3ccccc3)(c3ccccc3)C2=O)c1OC	x	-1.3%	-3.8%	-2.7%	-4.7%	-2.8%
COc1c2c(c(C(=O)/C=C/C(C)=C/c3ccccc3)c3c1OCO3)CCN(C)C2	0.7%	x	x	x	x	x
CCOC(=O)C1CCCN(C(=O)c2cc(-c3ccccc3)nc3ccccc23)C1 (stereo not drawn)	-6.3%	u	u	-1.1%	-0.9%	2.4%
Cc1ccccc1OCC(=O)NCCS(=O)(=O)N1CCN(c2ccc(F)cc2)CC1	x	0.7%	-4.8%	-2.1%	-1.1%	3.2%
Cc1nc2cc(-c3ccsc3-n3c(C)ccc3C)[nH]n2c(=O)c1Cl	-10.7%	1.2%	2.8%	0.5%	-2.0%	-8.5%
CCS(=O)(=O)N1CCc2cc(C(=O)Nc3ccc(OC)cc3OC)ccc21	x	-13.5%	x	x	x	x
CS(=O)(=O)c1nc(S(=O)(=O)c2ccc(Cl)cc2)c(N2CCCCCC2)s1	x	-0.1%	-1.2%	-3.5%	0.8%	-2.0%
Cc1ccc(COc2ccccc2-c2cc(C(=O)N/N=C/c3cccnc3)[nH]n2)cc1	x	-6.5%	23.1µM*	-27.1%	-21.3%	-15.1%
C/C(=N\OCc1nc2ccccc2c(=O)n1/N=C/c1cc(C)cc([N+](=O)[O-])c1O)c1ccccc1	x	26.9µM*	u	13.1%	-4.9%	u
O=C(CCc1ccccc1)Nc1ccc2c(c1)OCCO2	12.6µM*	6.01µM*	u	3.16µM*	1.78µM*	u
COc1cc(/C=C2\SC(=S)N(NC(=O)c3ccccc3O)C2=O)ccc1O	x	16.9µM*	18.2%	-2.1%	-3.8%[1.84 µM]	4.4%
O=C(Nc1ccc2ccccc2c1)c1cn(-c2ccccc2)nc1-c1cccs1	-12.4%	6.01µM*	-10.5%	-3.2%	24.7%	1.3%
COC(=O)C1=C(C(=O)OC)[C@@H]2Nc3ccccc3[C@@]23C[C@@H](C(=O)OC)N(S(=O)(=O)c2ccc(C)cc2)C3=N1	-5.2%[9.22 µM]	x	x	x	x	x
COc1cc(C(=O)OCC(=O)c2cc(C)n(CC3CCCO3)c2C)cc(OC)c1C (stereo not drawn)	x	16.9µM*	-0.2%	3.3%	5.3%	3.2%
COc1ccccc1NC(=O)N1CCN(c2cc(-c3ccccc3)nc3ncnn23)CC1	-36.8%	2.1%	13µM*	-4.0%	-14.7%	-13.7%
CCc1cc(CNC(=O)c2cc(COc3ccc(C)nc3)on2)on1	x	16.9µM*	u	u	u	u
CCc1ccc(-c2nc(SCC(=O)c3c(N)n(C4CC4)c(=O)[nH]c3=O)n[nH]2)cc1	x	2.13µM*	1.5%	14.3%	26.9%	-0.6%
O=C(CSc1ncccc1C(=O)O)Nc1ccc2c(c1)OCCO2	x	10.7µM*	12.1%	6.9%	0.4%	-0.3%
COc1ccc(S(=O)(=O)N2CCOCC2)cc1NC(=O)c1cc(C)oc1C	x	3.9%	2.0%	-4.0%	-1.1%	-0.3%
CCOc1ccc2nc(N3CCCC(C(=O)NC4CCCC4)C3)sc2c1 (stereo not drawn)	x	3.01µM*	10.2%	u	u	-6.4%
Cc1c(O)ccc2c(CN3CCN(C/C=C/c4ccccc4)CC3)cc(=O)oc12	x	4.3%	18.3µM*	-0.5%	-5.6%	-1.8%
COc1cc(OC)c(NC(=O)Nc2sc3nc4n(c(=O)c3c2C)CCC(C)CC4)cc1Cl (stereo not drawn)	-5.0%	5.0%	x	x	x	x
COc1ccc(C(=O)Nc2cccc(-c3nnc(-c4ccco4)o3)c2)cc1	-12.3%	19µM*	20.6µM*	18.9%	8.2%	-8.7%
SMILES	SMN2 splice up	FLuc modulator	ELG1 DNA repair	NPC1 promoter act	Rab9 promoter act	ELG1 genotoxic
CCOC(=O)c1cnn(-c2nc(-c3ccc(C)cc3)cs2)c1C(F)(F)F	4.0%	-14.7%	-0.4%	1.9%	-5.2%	0.9%
O=C(NC(=S)NNC(=O)c1ccccc1F)c1cccnc1	x	-16.1%	-7.2%	-4.5%	0.6%	-1.8%
CC=C(Cl)Cl	3.1%	x	x	x	x	x
O=C(COC(=O)c1ccco1)Nc1nc2c(F)c(F)c(F)cc2s1	x	0.7%	2.9%	2.0%	-3.6%	0.0%
O=C(NCc1ccncc1)C12CC3CC(CC(Cl)(C3)C1)C2	x	-1.0%	28.6%	3.4%	-3.8%	-3.0%
CCN(CC)c1ccc(/C=C(\C#N)c2ccccn2)cc1	1.41µM*	1.07µM*	u	0.447µM*	0.126µM*	u
C=CCn1c(SCC(=O)NCc2ccccc2)nnc1-c1ccccc1O	u	-0.9%	18.4µM*	-0.2%	-3.0%	-7.5%
Cc1cc(C(=O)N/N=C/c2ccc(OCc3ccccc3)cc2)c(C)o1	10.7%	u	4.2%	-1.1%	6.8%	-3.8%
O=[N+]([O-])c1cccc(-c2nc3ccccc3s/c2=N/O)c1	x	0.3%	-0.6%	1.4%	0.8%	1.9%
COc1ccc(NC(=O)c2ccccc2NC(=O)c2cccs2)cc1	x	15.1µM*	u	15.7%	22.3%	u
O=C(CNC(=O)N1CC(=O)Nc2ccccc21)NCCc1cccc(F)c1	x	-1.5%	-3.0%	-2.3%	4.4%	1.8%
Cc1ccc(N(C(=O)Cn2nnc3ccccc32)C(C(=O)NCc2ccco2)c2ccc(C)o2)cc1 (stereo not drawn)	-7.7%	-1.0%	-7.7%	0.5%	7.5%	-3.8%
CC(C)(C)OC(=O)n1cc(/C=N/NC(=O)c2ccco2)c2ccccc21	x	9.53µM*	u	21.7%	16.8%	8.0%
Cc1cc(CNC(=O)c2cc(COc3ccc(F)c(F)c3)on2)nn1C	x	u	u	2.82µM*	1.26µM*	u
COC(=O)c1ccc2c(=O)n(CCO)c(=S)[nH]c2c1	15.2%	3.2%	-0.9%	-2.7%	-2.1%	-5.8%
CCOc1ccc(CCn2c3c(c(=O)[nH]c2=O)C(NC(=O)c2cccc(F)c2)(C(F)(F)F)C(=O)N3)cc1OCC (stereo not drawn)	3.2%	u	x	x	x	x
CSc1ccc(C2C(C#N)=C(N)N(c3ccccc3)C3=C2C(=O)CCC3)cc1 (stereo not drawn)	25.8%	-1.5%[2.3 µM]	-7.8%	-4.6%	0.2%	-1.0%
Cc1ccc(NC(c2cccc(Cl)c2)c2nnc(-c3ccccc3)o2)cc1F (stereo not drawn)	-4.3%	-2.0%	x	x	x	x
COc1ccc(/C=N/NC(=O)c2cc(-c3cccnc3)nc3ccccc23)c(OC)c1	-26.7%	-14.1%	3.7%	0.8%	-5.7%	0.3%
O=c1c2ccccc2nc(SCc2ccccc2)n1CC1CCCO1 (stereo not drawn)	x	1.1%	3.5%	-0.9%	-3.0%	-4.2%
CCN(CC)C(=O)c1cc(-c2ccccc2OC)on1	12.2%	16.9µM*	u	u	u	u

Screening data as filed in PubChem BioAssay.
